The campaign covered roughly 94,000 compounds. About 280 (0.3%) were called active.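 Rule for the calls: active = activation above 40%, about the mean plus 3 SD, also judged a hit on visual image review; inconclusive = activation above 40% but not a hit on visual review; inactive = activation not above 40% and no visual hit.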 What follows is part of a selection rich in actives, with near analogues and random picks from the rest.

This assay is described as follows: enhancers of NFkB p65 translocation in HUVEC – imaging, IL-1B stimulus, high-content imaging, primary screen (AID 819).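 Note: percent activation is computed from the nuclear over cytoplasmic p65 intensity ratio.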 To be noted: HUVEC IL-1B NFkB p65 nuclear translocation imaging; at 2 µM; stronger effect = higher value.
Take `O=C(CSc1nnnn1-c1ccccc1)NCc1ccco1`: the activation was -8.15% (inactive).

In the case of `Cc1ccccc1/[N+]([O-])=C/c1ccncc1`, the activation was 15.8% (inactive).

Take `CC(Oc1ccc(-c2ccccc2)c(F)c1)c1ccn(S(=O)(=O)c2cccc3ccccc23)n1` (stereo not given): the activation was -9.3% (inactive).

Turning to `O=[N+]([O-])c1ccc(Oc2ccc(F)cc2Br)c2ccncc12`, the activation is -1.85% (inactive).

Turning to `O=C(/C=C/c1ccccc1)N/C(=C/c1ccccc1)C(=O)Nc1ccccc1O`, the activation was -5.06% (inactive).

For `Cn1c2ccccc2n2c(=O)c(=O)n(CC(=O)c3ccc(F)cc3)nc12`, the activation was 47.4% (active).

Take `CCOC(=O)C1=C(C)NC(C)=C(C(=O)OCC)C1C1=COCCO1`: the activation was 42.7% (active).

On to `Cc1ccnc(N2CCC(C(=O)NC3CCCCCC3)CC2)n1`, for which the activation is -7.5% (inactive).

For the molecule `COc1ccc(-c2[nH]nc(-c3ccccc3)c2-c2nc3ccccc3[nH]2)cc1`, the activation is -1.89% (inactive).

Turning to `O=c1c2c(nc3nc[nH]n13)CCC2`, the activation is 17.9% (inactive).

In the case of `O=C(NC1CCc2ccccc21)C12CN(Cc3ccccc3)CC1C(c1cccc([N+](=O)[O-])c1)=NO2` (stereo not given), the activation is -3.33% (inactive).

Consider `CC1CCC2(CC1)NC(=O)N(CC(=O)c1cccn1C)C2=O` (stereo not given), for which the activation was -10.9% (inactive).

In the case of `CC(=O)NC1=NN(C(C)=O)C(C)(c2ccc(Cl)s2)S1` (stereo not given), the activation is -0.11% (inactive).

For `Cc1cc(C)cc(OCC(=O)NNC(=O)c2cc3ccccc3oc2=O)c1`, the activation is -12% (inactive).

Regarding `CCN1CCC(=NNC(=O)c2ccc(C)c([N+](=O)[O-])c2)CC1`, the activation was 9.79% (inactive).

Consider `CCCC(=O)NC(Nc1ccccc1OC)C(Cl)(Cl)Cl` (stereo not given), for which the activation was -10.4% (inactive).

Consider `O=C(CN1C(=O)NC2(CCCC2)C1=O)Nc1ccc(F)c(F)c1F`, for which the activation was 40.4% (active).

Consider `CCOCCOCCC(C(=O)O)P(=O)(c1ccccc1)c1ccccc1` (stereo not given), for which the activation is 2.8% (inactive).

Turning to `O=C1c2ccccc2C(=O)c2c1cccc2N1CCN(Cc2ccccc2)CC1`, the activation was -2.37% (inactive).

`CC(=O)c1ccc(OCCN2CCOCC2)cc1`: the activation was 29.4% (inactive).

With `COC(=O)c1c(NC(=O)c2cccs2)sc2c1CCCC2`, the activation is -38.1% (inactive).

Turning to `O=C(Cc1ccccc1)Nc1c(C(=O)N2CCCCCC2)cnn1-c1ccccc1`, the activation is -2.59% (inactive).

Take `Cc1cc([N+](=O)[O-])c(NC2CCCCC2)c([N+](=O)[O-])c1`: the activation is 3.11% (inactive).

On to `CCNC(=S)NNC(=O)Cc1ccccc1`, for which the activation was 0.95% (inactive).

As for `CCOC(=O)c1c(NC(=O)CSc2nnc(C)c(=O)[nH]2)sc2c1CCC2`, the activation is -7.67% (inactive).

Turning to `CCOC(=O)CSc1ncc(-c2cccc(Cl)c2)cn1`, the activation is 4.13% (inactive).

For the molecule `COc1cc(NS(=O)(=O)c2ccc(N=Cc3c(C)[nH]n(-c4ccccc4)c3=O)cc2)nc(OC)n1`, the activation was -2.69% (inactive).

In the case of `O=C(c1ccc(Cl)cc1)c1cnc(Nc2ccccc2)s1`, the activation was -1.4% (inactive).

As to `COc1ccc(CCN(C(=O)COc2ccccc2)c2nc(-c3ccccc3)cs2)cc1OC`, the activation is 4.5% (inactive).

Take `COc1cnc(SCc2ccc(Cl)c(Cl)c2)nc1Cl`: the activation is 20.1% (inactive).

With `O=C(c1ccc2c(c1)OCO2)N1CCOCC1`, the activation was -1.72% (inactive).

On to `CC(C)c1cc(C(N)=O)c(NC(=O)c2cccc(COc3ccc(Br)cc3)c2)s1`, for which the activation was 2.73% (inactive).

With `CC(C)(C)c1ccc(C(=O)NNC(=O)Cc2ccccc2)cc1`, the activation was 41.9% (active).

For the molecule `CCOC(=O)C1(S(=O)(=O)c2ccccc2)CCN(Cc2ccccc2)CC1`, the activation was 2.52% (inactive).

In the case of `Cc1cc(C)n(-c2cc(Oc3ccccc3)ncn2)n1`, the activation was 43.8% (active).

Consider `CCn1c(SC)nc(O)c(C(c2ccc(OC)c(O)c2)c2c(O)nc(SC)n(CC)c2=O)c1=O`, for which the activation is 59.4% (active).

For the molecule `Cc1cc2c(cc1C)N(C(=O)CN1C(=O)c3ccccc3C1=O)C(C)(C)c1ssc(=S)c1-2`, the activation was 17.4% (inactive).

Consider `CCCCCCCC(=O)NC(Nc1ccccc1OC)C(Cl)(Cl)Cl` (stereo not given), for which the activation is -6.09% (inactive).

Turning to `O=C(O)c1ccccc1-c1ccccc1C(=O)Nc1cccc2ccccc12`, the activation is 8.14% (inactive).

With `O=C(COc1ccc2ccccc2c1)N1CCN(C(=O)c2cccs2)CC1`, the activation was -12.1% (inactive).

`O=C(CN1CCN(S(=O)(=O)c2ccc3ccccc3c2)CC1)NC(=O)NC1CCCCC1`: the activation was -3.21% (inactive).

In the case of `Clc1ccc(-c2nnc(-c3ccccc3)nc2N2CCSCC2)cc1`, the activation was 6.76% (inactive).

Consider `S=C(NCCC1=CCCCC1)Nc1ccccc1`, for which the activation was -10.4% (inactive).

Regarding `COc1ccc(CC(=O)c2ccc(O)cc2O)cc1OC`, the activation was 3.51% (inactive).

Take `CCOC1CS(=O)(=O)CC1OCC` (stereo not given): the activation is 12.8% (inactive).

With `CS(=O)(=O)N(CC(=O)Nc1ccc(F)cc1F)c1cccc([N+](=O)[O-])c1`, the activation is 2.79% (inactive).

As for `O=c1c2ccccc2nc2n1C(CSc1ccc(Cl)cc1)CN2` (stereo not given), the activation is -5.53% (inactive).

On to `Cc1nnc(SCC(=O)N/N=C/c2cn(-c3ccccc3)nc2-c2ccc(F)cc2)n1-c1ccccc1`, for which the activation was -16.3% (inactive).

For `Nc1c(-c2ccc(F)cc2)cnn1C1CCS(=O)(=O)C1` (stereo not given), the activation was -1.34% (inactive).

Regarding `O=C(COC(=O)c1ccccc1NC(=O)c1ccco1)Nc1ccc2c(c1)OC(F)(F)O2`, the activation is 0.88% (inactive).

`Cc1ccc(-c2cc(C(=O)Nc3nn[nH]n3)c3ccccc3n2)c(C)c1`: the activation is -7.54% (inactive).

On to `CCOc1ccc(-c2c(C)n([O-])c3c([n+]2=O)CCCC3)cc1`, for which the activation is 0.86% (inactive).

`Cc1cc(C(=O)OCC(=O)Nc2ccc(F)c(F)c2)c(C)o1`: the activation was -18.7% (inactive).

As to `O=C(Nc1ccccc1[N+](=O)[O-])C1C(c2ccccc2)=C1c1ccccc1`, the activation is -5.91% (inactive).

Consider `O=C(Cn1c(-c2cscn2)nc2ccccc21)Nc1ccc(Cl)cc1`, for which the activation is 3.1% (inactive).

As to `COC(=O)c1cc(OC)c(OC)cc1NC(=O)CSc1ccc(C)cc1`, the activation was -0.33% (inactive).

Take `O=C(Cn1cncn1)N/N=C/c1c2ccccc2cc2ccccc12`: the activation was -10.3% (inactive).

In the case of `Cc1nn(C)cc1/C=C1\CCC/C(=C\c2cn(C)nc2C)C1=O`, the activation is -13.1% (inactive).

Consider `Cc1c(Br)cc(C(=O)N2CCCCCC2)c(C)c1C`, for which the activation was 11.9% (inactive).

In the case of `CCn1c(SCc2ccc(C)cc2)nnc1-c1nn(-c2ccccc2)ccc1=O`, the activation is 0.15% (inactive).

For the origin of these results see PubChem BioAssay AID819 (Columbia University Molecular Screening Center, 2007).
